For eight molecules, growth results are on record in PubChem BioAssay (NCI).

About 83,000 compounds went through this panel and 20% of them were active in at least one assay; those are over-represented in the sample as a whole.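 Method: cells in 96-well plates; compound added at one concentration; 48 h incubation; percent growth measured; values under 10 scored active.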 Values without a mark were called inactive. The source made the active and inactive calls.

Test systems include HCT-15 colon; SNB-75 CNS; SNB-19 CNS; U251 CNS; PC-3 prostate; UACC-62 melanoma; LOX IMVI melanoma; SK-MEL-28 melanoma; EKVX NSCLC; SN12C renal; UO-31 renal; ACHN renal; CAKI-1 renal; A498 renal; CCRF-CEM leukemia; MOLT-4 leukemia; SK-MEL-5 melanoma; SK-MEL-2 melanoma; TK-10 renal.
Holding throughout (assay): NCI-60 one-dose screen, 48 h (100 = growth as untreated, 0 = no growth, -100 = all killed)
Holding throughout (conditions): 10 µM unless noted

On to `C=C1CC[C@@H]2[C@](C)(COC(C)=O)[C@H](OC(C)=O)CC[C@@]2(C)[C@@H]1CC(NCc1ccccc1)C1=CCOC1=O` (stereo partly specified), for which the growth in the assay on HCT-15 colon is 41%; in the assay on SNB-75 CNS, 76.9%; in the assay with SNB-19 CNS it was 68.2%; in the assay on U251 CNS it was 47.6%; in the assay on PC-3 prostate it was 10.1%; in the assay with UACC-62 melanoma it was 38.8%. Further, the growth in the assay on LOX IMVI melanoma was 44.6%; in the assay on SK-MEL-28 melanoma it was 68.6%; in the assay on EKVX NSCLC, 53.9%; with SN12C renal, 58.2%; in the assay on UO-31 renal it was 29.1%; in the assay on ACHN renal, 46.4%. Besides, the growth in the assay on CAKI-1 renal was 49.6%; in the assay on A498 renal, 56.2%; in the assay with CCRF-CEM leukemia, 20.9%; in the assay with MOLT-4 leukemia, -3.86% (active).
Take `COc1cccc(CCN2C(=O)CCC3=C2CCC3=O)c1`: the growth with HCT-15 colon was 108%; with SNB-75 CNS, 84.4%; in the assay on SNB-19 CNS it was 102%; in the assay on PC-3 prostate, 93.5%; in the assay with SK-MEL-5 melanoma, 98.2%; in the assay with UACC-62 melanoma, 97.8%. Also, the growth with LOX IMVI melanoma is 97.9%; in the assay with SK-MEL-28 melanoma it was 111%; in the assay with SK-MEL-2 melanoma, 145%; in the assay on SN12C renal, 99.4%; in the assay with UO-31 renal it was 85.7%; in the assay on TK-10 renal, 107%. Also, the growth with ACHN renal was 99.8%; in the assay on CAKI-1 renal it was 98%; in the assay on A498 renal, 114%; with MOLT-4 leukemia, 105%.
Turning to `CC(C)CC1NC(=O)C(CCCN)NC(=O)C(C(C)C)NC(=O)C2CCCN2C(=O)C(Cc2ccccc2)NC(=O)C(CC(C)C)NC(=O)C(CCCN)NC(=O)C(C(C)C)NC(=O)C2CCCN2C(=O)C(Cc2ccccc2)NC1=O` (stereo unspecified), the growth in the assay with HCT-15 colon is 7.83% (active); in the assay on SNB-75 CNS, -81.5% (active); with SNB-19 CNS it was -83% (active); in the assay on PC-3 prostate, -49.2% (active); in the assay on SK-MEL-5 melanoma, -98.3% (active); in the assay with UACC-62 melanoma, -75.3% (active). The growth in the assay on LOX IMVI melanoma was -86.7% (active); in the assay on SK-MEL-28 melanoma, -72.1% (active); in the assay on SK-MEL-2 melanoma, -94% (active); in the assay on EKVX NSCLC, -87.3% (active); in the assay with SN12C renal, -82.2% (active); in the assay with UO-31 renal it was -20% (active). The growth was -19.8% (active) with ACHN renal; -14.8% (active) with CAKI-1 renal; -70.1% (active) in the assay with A498 renal; -59.3% (active) in the assay on CCRF-CEM leukemia; -51.3% (active) in the assay with MOLT-4 leukemia.
As to `NS(=O)(=O)c1ccc(-n2ncc3c(N/N=C/c4ccccc4)ncnc32)cc1`, the growth with HCT-15 colon is 108%; with SNB-75 CNS, 104%; with SNB-19 CNS, 80.4%; in the assay with U251 CNS it was 89.7%; in the assay with PC-3 prostate, 80.6%; in the assay on SK-MEL-5 melanoma, 86.7%. The growth in the assay on LOX IMVI melanoma was 91.7%; with SK-MEL-28 melanoma it was 95.3%; in the assay with SK-MEL-2 melanoma, 70.5%; with EKVX NSCLC, 108%; in the assay on SN12C renal, 93%; in the assay on UO-31 renal, 68.8%. Besides, the growth in the assay with TK-10 renal was 93.6%; in the assay with ACHN renal, 94.7%; with CAKI-1 renal, 53.4%; in the assay with A498 renal it was 111%; in the assay with CCRF-CEM leukemia, 84.6%; in the assay on MOLT-4 leukemia, 71.4%.
Take `NC(=O)c1cc(Cl)ccc1NC(=O)c1ccccc1-c1ccccc1`: the growth in the assay on HCT-15 colon was 27.9%; with SNB-75 CNS, -5.88% (active); in the assay with SNB-19 CNS, 31.9%; in the assay on U251 CNS, 21.4%; with PC-3 prostate it was 23.5%; in the assay on SK-MEL-5 melanoma, 26.4%. For the same molecule, the growth in the assay on UACC-62 melanoma is 18.6%; in the assay with SK-MEL-28 melanoma, 41.5%; with SK-MEL-2 melanoma it was -12.2% (active); in the assay with SN12C renal, 51.9%; with UO-31 renal it was 30.7%; in the assay on TK-10 renal, 41.6%. Further, the growth in the assay on ACHN renal was 34.9%; in the assay with CAKI-1 renal, 26.4%; in the assay with CCRF-CEM leukemia, 7.4% (active); in the assay on MOLT-4 leukemia, 13.3%.
For the molecule `N/C(=N\c1nc2ccccc2s1)NC(=O)Nc1ccccc1Cl`, the growth is 23.9% with HCT-15 colon; 37.4% with SNB-19 CNS; 19.1% in the assay with U251 CNS; 27.8% with PC-3 prostate; 23.8% with SK-MEL-5 melanoma; 26.7% with UACC-62 melanoma. In addition, the growth is 36.2% with LOX IMVI melanoma; 46.8% in the assay with SK-MEL-28 melanoma; 18.8% in the assay on SK-MEL-2 melanoma; 41.2% in the assay with EKVX NSCLC; 42.2% in the assay on SN12C renal; 54.2% in the assay with UO-31 renal. Also, the growth is 69.4% with TK-10 renal; 42.2% with ACHN renal; 32.7% in the assay on CAKI-1 renal; 12.9% with CCRF-CEM leukemia; 13.9% in the assay with MOLT-4 leukemia.
As for `COc1ccc(-c2cc(-c3cccnc3)nc3sc(C(=O)Nc4ccccc4)c(N)c23)cc1OC`, the growth in the assay on HCT-15 colon was 63.5%; in the assay with SNB-75 CNS, 82.8%; in the assay with SNB-19 CNS, 79.8%; with U251 CNS it was 61.3%; in the assay on PC-3 prostate, 56.9%; with SK-MEL-5 melanoma it was 75.1%. The growth in the assay with UACC-62 melanoma is 69.3%; with LOX IMVI melanoma, 60%; in the assay on SK-MEL-28 melanoma, 73.3%; with SN12C renal, 57.2%; with UO-31 renal, 32.2%; in the assay on ACHN renal, 41.1%. The growth was 46.7% in the assay with CAKI-1 renal, 65.1% in the assay with A498 renal, 36.9% in the assay on CCRF-CEM leukemia and 32.1% with MOLT-4 leukemia.
`O=C1CNc2cc(Cl)ccc2N1`: the growth in the assay with HCT-15 colon is 109%; in the assay with SNB-75 CNS it was 89.8%; in the assay with SNB-19 CNS, 107%; in the assay with PC-3 prostate, 104%; in the assay with SK-MEL-5 melanoma, 99.9%; in the assay with UACC-62 melanoma it was 101%. The growth in the assay on SK-MEL-28 melanoma is 107%; with EKVX NSCLC, 89.1%; with SN12C renal it was 103%; in the assay on UO-31 renal, 81.6%; with ACHN renal it was 98.6%; in the assay on CAKI-1 renal, 97.8%. The growth was 97.3% in the assay on A498 renal, 93.3% with CCRF-CEM leukemia and 87.4% with MOLT-4 leukemia.
